# Activity calls are given as the source filed them.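 The calls were made as follows, unless noted: active = visually confirmed hit in the image check and inhibition above 20%; inconclusive = visually confirmed hit but inhibition not above 20%; inactive = no visual hit in the image check.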
# Tests used:
# [1] = inhibitors of TNFa-induced NFkB p65 translocation, primary screen, imaging, HUVEC, MLSMR starter and 10KST1 sets (AID 438;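 active = inhibition above 20% together with a positive visual image hit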;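 also: compound added about 3h40 before a 20 min TNFalpha stimulation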;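 as to inhibition: signal is the nuclear over cytoplasmic p65 intensity ratio per well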); conditions: HUVEC TNFa-induced p65 nuclear translocation; cell count: measured here: nuclei count (cytotoxicity indicator), at 2.08 µM; inhibition: at 2 µM, stronger effect = higher value, 0% TNFa-plus-vehicle, 100% no-TNFa wells
# [2] = inhibitors of mutant huntingtin aggregation, primary screen, imaging, exon1htt(103Q)mCFP cells, high-content imaging (AID 483;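 active = visual image review flags a hit and inhibition of aggregation exceeds 20%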;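 also: compound exposure lasted 3 days before fixation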;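 as to nuclei count: percent of the per-plate median nuclei count of sample wells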); conditions: exon1htt(103Q)mCFP cell line, aggregate imaging, at 2 µM; inhibition of aggregation: stronger effect = higher value; nuclei count: measured here: cell count, toxicity
# [3] = inhibitors of E-selectin induction by TNFa, primary screen, imaging, HUVEC, immunofluorescence, MLSMR starter and 10KST1 sets (AID 487); conditions: HUVEC TNFalpha-induced E-selectin immunofluorescence imaging, at 2 µM; inhibition: stronger effect = higher value; nuclei count: measured here: cell number, toxicity;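 as to inhibition: signal is fraction of cell area covered by stained E-selectin grains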;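 as to nuclei count: 100% = median nuclei count of all wells on the same plate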
# [4] = molecular target: Voltage-gated potassium channel subunit beta-2 (Rattus norvegicus) (UniProt P62483); test: KvBeta enzyme negative modulators, primary screen, biochemical, NADPH fluorescence (AID 622;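 active = fluorescence slope higher than the sample average by over 3 SD, cut at about -0.22 in these data, passing the limit was not always enough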;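 also: slope of raw intensity against log time taken from 70 to 1610 s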); conditions: recombinant KvBeta, 4-cyanobenzaldehyde reduction, at 10 µM, stronger effect = higher value
# Voltage-gated potassium channel subunit beta-2 (Rattus norvegicus), sequence (P62483 whole entry, looked up): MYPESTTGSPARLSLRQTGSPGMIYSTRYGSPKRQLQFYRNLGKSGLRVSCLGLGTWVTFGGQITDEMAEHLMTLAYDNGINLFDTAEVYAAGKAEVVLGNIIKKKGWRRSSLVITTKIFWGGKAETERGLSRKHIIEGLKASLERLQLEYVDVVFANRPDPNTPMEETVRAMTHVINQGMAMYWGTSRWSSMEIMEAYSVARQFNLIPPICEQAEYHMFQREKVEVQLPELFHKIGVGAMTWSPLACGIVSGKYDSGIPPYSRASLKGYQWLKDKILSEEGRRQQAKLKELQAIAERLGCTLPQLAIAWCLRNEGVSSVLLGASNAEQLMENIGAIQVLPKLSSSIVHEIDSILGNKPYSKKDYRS
# [5] = molecular target: Voltage-gated potassium channel subunit beta-2 (Rattus norvegicus) (UniProt P62483); test: KvBeta positive modulators, primary screen, biochemical, NADPH fluorescence (AID 623;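 active = NADPH fluorescence slope more negative than the mean of all samples by about 3 SD, 99.7% confidence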;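 also: fluorescence intensity change per second fitted from 20 to 320 s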); conditions: Recombinant KvBeta, NADPH fluorescence decrease slope, 10 min; at 10 µM; stronger effect = lower value
# [6] = molecular target: Alpha-2C adrenergic receptor (Homo sapiens) (UniProt P18825); test: modulators of alpha2C/GIRK thallium flux, primary screen, cell-based, HEK293 alpha2C/GIRK1/2 (AID 624;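 active = fluorescence slope after compound addition differing from the mean of all screened samples at 99.7% confidence, in either direction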;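 also: slope of fluorescence ratio to pre-addition baseline per second over 15 to 24 s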); conditions: thallium flux BTC fluorescence, at 10 µM, actives lie on both sides
# Alpha-2C adrenergic receptor (Homo sapiens), sequence (P18825 whole entry, looked up): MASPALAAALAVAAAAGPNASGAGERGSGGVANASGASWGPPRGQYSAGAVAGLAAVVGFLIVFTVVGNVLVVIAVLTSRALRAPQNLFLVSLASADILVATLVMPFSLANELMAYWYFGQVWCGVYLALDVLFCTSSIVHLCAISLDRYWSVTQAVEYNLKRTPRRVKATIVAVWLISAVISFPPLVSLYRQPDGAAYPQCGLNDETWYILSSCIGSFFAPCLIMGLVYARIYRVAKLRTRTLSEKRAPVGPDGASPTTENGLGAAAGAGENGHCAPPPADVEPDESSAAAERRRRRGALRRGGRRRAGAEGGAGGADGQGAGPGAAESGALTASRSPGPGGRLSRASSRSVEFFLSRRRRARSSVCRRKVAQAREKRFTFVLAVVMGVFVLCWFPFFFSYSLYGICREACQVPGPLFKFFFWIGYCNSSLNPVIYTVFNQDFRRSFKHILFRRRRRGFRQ
# [7] = inhibitors of Sendai virus-induced IRF3 signaling, primary screen, TLR/RLR signaling modifier project, cell-based, Sendai virus stimulus, luciferase, 10K MLSCN set (AID 602276;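 active = inhibition at or above 50% at 10 µM; inactive = inhibition below 50%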;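 also: firefly luciferase from ISG56 promoter only with Renilla not read in this screen; 0% = Sendai virus plus DMSO and 100% = medium plus DMSO without virus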); conditions: HEK293 RL24 IRF3 luciferase reporter, at 10 µM, stronger effect = higher value
# [8] = inhibitors of poly I:C-induced TLR3 signaling, primary screen, cell-based, poly I:C stimulus, luciferase, 10K MLSCN set (AID 602277;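 active = inhibition of the reporter signal at or above 50%; inactive = inhibition below 50%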); conditions: HEK293-TLR3 RL24 IRF3 luciferase reporter, at 10 µM, stronger effect = higher value
compound,measurement,setting,value
CC(=O)Nc1ccc(S(=O)(=O)N2CCC(c3nc4ccccc4[nH]3)CC2)cc1,cell count,[1],232
same,inhibition,[1],0% (inactive)
same,inhibition of aggregation,[2],14.3% (inactive)
same,nuclei count,[2],93.3%
same,inhibition,[3],17.7% (inactive)
same,nuclei count,[3],84.3%
same,fluorescence slope,[4],-0.584 (inactive)
same,NADPH fluorescence slope,[5],-6.2e-05 (inactive)
same,slope,[6],0.00595 (inactive)
same,inhibition,[7],7.22% (inactive)
same,inhibition,[8],17.6% (inactive)
CN1CCN(C(=O)c2ccc3c(=O)n(CCc4ccccc4)c(=S)[nH]c3c2)CC1,cell count,[1],551
same,inhibition,[1],-13.1% (inactive)
same,inhibition of aggregation,[2],-0.8% (inactive)
same,nuclei count,[2],77%
same,inhibition,[3],-44.1% (inactive)
same,nuclei count,[3],98.9%
same,fluorescence slope,[4],-0.459 (inactive)
same,NADPH fluorescence slope,[5],5.7e-06 (inactive)
same,slope,[6],0.00697 (inactive)
same,inhibition,[7],4.3% (inactive)
same,inhibition,[8],23.3% (inactive)
COc1ccc(NC(=O)CCc2nc(-c3ccccc3F)no2)cc1,cell count,[1],729
same,inhibition,[1],-1.7% (inactive)
same,inhibition of aggregation,[2],30% (active)
same,nuclei count,[2],94.6%
same,inhibition,[3],-8.4% (inactive)
same,nuclei count,[3],115%
same,fluorescence slope,[4],-0.47 (inactive)
same,NADPH fluorescence slope,[5],-2.2e-05 (inactive)
same,slope,[6],0.00593 (inactive)
same,inhibition,[7],4.66% (inactive)
same,inhibition,[8],10.4% (inactive)
COc1ccccc1N(CN1CCCC1=O)C(=O)c1c(F)cccc1Cl,cell count,[1],370
same,inhibition,[1],-0.3% (inactive)
same,inhibition of aggregation,[2],9.3% (inactive)
same,nuclei count,[2],84.8%
same,inhibition,[3],-15.4% (inactive)
same,nuclei count,[3],91.8%
same,fluorescence slope,[4],-0.477 (inactive)
same,NADPH fluorescence slope,[5],-3.8e-05 (inactive)
same,slope,[6],0.0058 (inactive)
same,inhibition,[7],12.3% (inactive)
same,inhibition,[8],4.03% (inactive)
Cc1c(NC(=O)c2noc3c2CCc2ccccc2-3)c(=O)n(-c2ccccc2)n1C,cell count,[1],620
same,inhibition,[1],-3.4% (inactive)
same,inhibition of aggregation,[2],-4.3% (inactive)
same,nuclei count,[2],110%
same,inhibition,[3],-79.6% (inactive)
same,nuclei count,[3],116%
same,fluorescence slope,[4],-0.474 (inactive)
same,NADPH fluorescence slope,[5],2.6e-05 (inactive)
same,slope,[6],0.0062 (inactive)
same,inhibition,[7],2.37% (inactive)
same,inhibition,[8],-5.2% (inactive)
COc1ccc(NC(=O)CSc2nc3c(c(=O)n2-c2ccccc2OC)SCC3)cc1,cell count,[1],726
same,inhibition,[1],-6.7% (inactive)
same,inhibition of aggregation,[2],-10.4% (inactive)
same,nuclei count,[2],107%
same,inhibition,[3],-25.6% (inactive)
same,nuclei count,[3],106%
same,fluorescence slope,[4],-0.568 (inactive)
same,NADPH fluorescence slope,[5],-5.1e-05 (inactive)
same,slope,[6],0.00646 (inactive)
same,inhibition,[7],4.03% (inactive)
same,inhibition,[8],31% (inactive)
CN1CC=C2C(C#N)=C(N)C(C#N)(C#N)C(Cc3ccccc3)C2C1 (stereo unspecified),cell count,[1],556
same,inhibition,[1],10% (inactive)
same,inhibition of aggregation,[2],0.5% (inactive)
same,nuclei count,[2],81.2%
same,inhibition,[3],-7.7% (inactive)
same,nuclei count,[3],102%
same,fluorescence slope,[4],-0.507 (inactive)
same,NADPH fluorescence slope,[5],-2.1e-05 (inactive)
same,slope,[6],0.0052 (inactive)
same,inhibition,[7],4.84% (inactive)
same,inhibition,[8],8.81% (inactive)
O=C(c1ccc(Cl)c(F)c1F)N1CCCC1,cell count,[1],384
same,inhibition,[1],4.4% (inactive)
same,inhibition of aggregation,[2],-11.4% (inactive)
same,nuclei count,[2],112%
same,inhibition,[3],-29.8% (inactive)
same,nuclei count,[3],70.2%
same,fluorescence slope,[4],-0.276 (inactive)
same,NADPH fluorescence slope,[5],1.2e-05 (inactive)
same,slope,[6],0.00949 (inactive)
same,inhibition,[7],-9.75% (inactive)
same,inhibition,[8],11.3% (inactive)
COc1ccc(C2(C(=O)N3CCCC3)CCOCC2)cc1OC,cell count,[1],352
same,inhibition,[1],5.5% (inactive)
same,inhibition of aggregation,[2],-9.9% (inactive)
same,nuclei count,[2],97.5%
same,inhibition,[3],30.4% (inactive)
same,nuclei count,[3],111%
same,fluorescence slope,[4],-0.341 (inactive)
same,NADPH fluorescence slope,[5],-1.4e-05 (inactive)
same,slope,[6],0.00553 (inactive)
same,inhibition,[7],2.28% (inactive)
same,inhibition,[8],15.1% (inactive)
CCN(CC)S(=O)(=O)c1ccc(NC(=O)CN(c2cccc(F)c2)S(C)(=O)=O)cc1,cell count,[1],426
same,inhibition,[1],1.1% (inactive)
same,inhibition of aggregation,[2],-25.1% (inactive)
same,nuclei count,[2],107%
same,inhibition,[3],-25.3% (inactive)
same,nuclei count,[3],98.6%
same,fluorescence slope,[4],-0.449 (inactive)
same,NADPH fluorescence slope,[5],2.5e-05 (inactive)
same,slope,[6],0.00334 (inactive)
same,inhibition,[7],8.61% (inactive)
same,inhibition,[8],18.3% (inactive)
COc1ccc(CC(=O)Nc2c3c(nn2-c2cccc(Cl)c2)CS(=O)C3)cc1 (stereo unspecified),cell count,[1],466
same,inhibition,[1],5.7% (inactive)
same,inhibition of aggregation,[2],-8.1% (inactive)
same,nuclei count,[2],101%
same,inhibition,[3],-43.1% (inactive)
same,nuclei count,[3],87.6%
same,fluorescence slope,[4],-0.492 (inactive)
same,NADPH fluorescence slope,[5],2.6e-05 (inactive)
same,slope,[6],0.00562 (inactive)
same,inhibition,[7],9.81% (inactive)
same,inhibition,[8],14.2% (inactive)

# Reference: PubChem BioAssay
